Compounds with a hit are over-represented: about 5.7% of the library has one in this group of screens.
ssDAF-12 act = activates DAF-12 receptor from parasite S. stercoralis; HEK293 ssDAF-12/GRIP1 lit1-tk-luc reporter, luminescence; % of 3 µM dafachronic acid response; activation, % at 6.8 µM; 370,000 tested, 1% active;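 active = activation above the mean over all tested compounds plus 3 SD, cut at about 0.9% in these data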;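 note: 0% = DMSO-only wells and 100% = 3 µM delta7-dafachronic acid wells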
DAX1 inh-1 = blocks DAX1 repression of SF-1 activated StAR promoter; HEK293T StAR-luciferase reporter, SF-1/DAX-1 repression relief; inhibition, % at 6.8 µM; 370,000 tested, 1.1% active;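 active = inhibition above the mean over all tested compounds plus 3 SD, cut at about 3.6% in these data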;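 note: 0% = DAX-1 cells with DMSO and 100% = cells lacking DAX-1 with DMSO; higher inhibition means more luminescence from relief of DAX-1 repression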
DAX1 inh-2 = inhibitors of human orphan nuclear receptor DAX1 (NR0B1) | P51843 | HEK293 Gal4-DAX1 luciferase reporter, luminescence | inhibition, % at 6.75 µM | 340,000 tested, 0.99% active | AID 504766;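 active = inhibition above the mean over all tested compounds plus 3 SD, cut at about 4.2% in these data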;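 note: 0% = DAX1-transfected cells with DMSO and 100% = empty-vector control cells with DMSO; inhibition shows as a rise in luminescence from relieved DAX1 repression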
Target sequence (P51843 207-470 limits assumed): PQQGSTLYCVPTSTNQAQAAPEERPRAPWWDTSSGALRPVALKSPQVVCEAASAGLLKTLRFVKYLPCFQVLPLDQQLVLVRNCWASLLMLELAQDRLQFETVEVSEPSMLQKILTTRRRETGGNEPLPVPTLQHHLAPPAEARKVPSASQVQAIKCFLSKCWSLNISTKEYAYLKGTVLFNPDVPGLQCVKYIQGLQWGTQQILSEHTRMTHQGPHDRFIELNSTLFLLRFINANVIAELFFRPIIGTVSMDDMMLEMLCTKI
hgDAF12 agonist = activates the H. glycines DAF-12 receptor ligand-binding domain; HEK293 GAL4-hgDAF12 UAS-luciferase reporter, agonist luminescence; normalized to butyrate control; activation, % at 6.8 µM; 370,000 tested, 1.8% active; AID 687014;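 active = activation above a cutoff set at the mean of all screened compounds plus 3 SD, cut at about 10% in these data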;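 note: 0% = DMSO wells and 100% = sodium butyrate wells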
AHR activator = activates the human aryl hydrocarbon receptor; AHR-responsive luciferase reporter cells, luminescence; activation, % at 5 µM; 320,000 tested, 2.5% active; AID 2796; in the data active = activation above about 47%;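 note: 0% = vehicle wells and 100% = reference agonist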
hcDAF-12 act = activates DAF-12 receptor from parasite H. contortus. HEK293 hcDAF-12 lit1-tk-luc reporter, luminescence; 0% DMSO, 100% Δ7-dafachronic acid. activation, % at 6.8 µM. 370,000 tested, 1.4% active. AID 652067;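 active = activation above the mean of all tested compounds plus 3 SD, cut at about 5.5% in these data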;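 note: 100% = response to 3 µM Δ7-dafachronic acid high control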
LXR ag = activates human LXR-beta, counter-screen for hcDAF-12 agonists; activation, % at 6.8 µM; shares compounds with hcDAF-12 act; HEK293 Gal4-LXR tk-luc reporter, luminescence, 24 h; normalized: DMSO 0%, positive control 100%; 3,400 tested, under 10 active;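 active = mean percent activation of the reporter above a cutoff set as the average over tested compounds plus their standard deviation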
Target sequence (P55055 whole entry, looked up, the tested form may be a part): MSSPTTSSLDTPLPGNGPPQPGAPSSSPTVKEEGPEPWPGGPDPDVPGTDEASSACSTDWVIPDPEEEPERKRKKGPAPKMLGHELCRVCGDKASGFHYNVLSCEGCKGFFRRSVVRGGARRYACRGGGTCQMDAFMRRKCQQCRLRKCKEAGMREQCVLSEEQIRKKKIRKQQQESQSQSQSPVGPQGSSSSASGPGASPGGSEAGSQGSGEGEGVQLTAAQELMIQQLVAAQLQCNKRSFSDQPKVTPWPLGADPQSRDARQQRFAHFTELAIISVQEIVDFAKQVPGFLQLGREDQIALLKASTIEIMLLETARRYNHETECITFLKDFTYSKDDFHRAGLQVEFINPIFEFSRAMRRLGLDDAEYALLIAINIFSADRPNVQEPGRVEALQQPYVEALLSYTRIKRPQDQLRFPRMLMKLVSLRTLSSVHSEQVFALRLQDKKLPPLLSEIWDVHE
hcDAF12 ag = confirmation of H. contortus DAF-12 agonists. shares compounds with hcDAF-12 act. HEK293 hcDAF-12 lit1-tk-luc reporter, luminescence; % of Δ7-dafachronic acid response. activation, % at 6.8 µM. 3,400 tested, 61% active. AID 743032;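 active = mean activation across triplicate tests above the threshold derived from the earlier primary screen, cut at about 5.5% in these data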;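 note: 0% = DMSO only wells and 100% = 3 µM Δ7-dafachronic acid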
An asterisk follows results filed as active; nt = not tested or not shown.

SMILES | ssDAF-12 act | DAX1 inh-1 | DAX1 inh-2 | hgDAF12 agonist | AHR activator | hcDAF-12 act | LXR ag | hcDAF12 ag
O=C(Cc1ccccc1[N+](=O)[O-])Nc1ccc(S(=O)(=O)N2CCCC2)cc1 | 1.0* | 0.8 | 1.1 | 1.6 | 12.3 | 9.7* | -0.1 | 5.3
COc1ccc(C/C(C)=N/NS(=O)(=O)c2ccc(Br)cc2)cc1 | -0.4 | 0.2 | 1.9 | 5.1 | 4.1 | 0.0 | nt | nt
[O-][n+]1c2ccccc2c2n1CCCN=C2c1ccc(Cl)cc1 | 0.6 | 1.7 | 1.8 | 3.0 | 51.0* | 8.0* | 0.0 | 8.6*
Cc1ccc2[nH]c(-c3cccc(N)c3)cc2c1 | -0.4 | 1.0 | 2.6 | 6.4 | 16.5 | 1.4 | nt | nt
C=CCN(CC=C)C(=O)CCc1nnc(CCc2c[nH]c3ccccc23)o1 | -1.2 | -0.6 | -0.7 | 3.4 | 1.3 | 0.0 | nt | nt
N#C/C(=C/c1ccc(N2CCOCC2)o1)c1nc2ccccc2[nH]1 | 0.6 | 2.4 | 2.9 | 1.9 | 24.6 | 6.8* | 2.0 | 8.1*
CCCCCC(=O)N1C[C@H](O)[C@@H](n2cc(C3CC3)nn2)C[C@@H]1c1ccc(Cl)cc1 | -1.2 | -0.1 | -0.9 | -1.6 | nt | -1.0 | nt | nt
Cc1ccc(-c2nnn(CC(=O)Nc3nnc(C(C)C)s3)n2)cc1 | -0.8 | 0.2 | -0.7 | -0.2 | 2.9 | 1.5 | nt | nt
CCC1CCCCN1CCCNC(=O)c1ccc2nc(N3CCC(C)CC3)sc2c1 (stereo not drawn) | 0.1 | 1.9 | -0.7 | 8.0 | -7.9 | 3.9 | nt | nt
Cc1nn(-c2ccccc2)c(C)c1/C=N/O | -0.8 | 0.2 | 0.2 | 0.9 | -1.1 | -0.9 | nt | nt
CCOc1cc(C(=O)NC(C)CCc2ccccc2)cc(OCC)c1OCC (stereo not drawn) | -1.6 | 0.1 | -1.2 | -0.1 | -1.5 | -0.2 | nt | nt
Cc1cc(OCc2cc(C(=O)NC(C)c3c(C)nn(C)c3C)no2)cc(C)c1Cl (stereo not drawn) | -0.8 | -0.4 | -0.5 | 8.7 | 3.0 | -1.1 | nt | nt
Cc1cc(C2CCCCC2)n(O)c(=O)c1 | -1.2 | -3.0 | 1.2 | -6.3 | -2.8 | -2.4 | nt | nt
CC(=O)c1c(N2CCN(Cc3ccccc3)CC2)[nH]c(-c2ccccc2)nc1=S | -1.3 | -0.6 | -1.2 | 0.8 | 4.5 | 2.2 | nt | nt
COC(=O)c1cn(CCOc2ccccc2)c2ccccc12 | 1.3* | 1.0 | 1.2 | 5.9 | 3.4 | 6.7* | 0.2 | 3.2
c1ccc(-c2cnnc(-c3ccccn3)n2)cc1 | -0.9 | 2.0 | 1.7 | 5.1 | -4.0 | 7.1* | 0.4 | 2.3
Fc1cccc(Cc2c(C3CCCCC3)nc3c4ccccc4ccn23)c1 | 0.9 | 3.4 | nt | 10.4 | nt | 8.6* | 0.1 | 4.9
Cc1csc(NC(=O)c2cccnc2Cl)n1 | 1.1* | 0.5 | 3.0 | 5.4 | 21.5 | 8.7* | 0.5 | 10.9*
Cc1ccccc1-c1nnc(-c2cccs2)o1 | 1.3* | 0.8 | 3.8 | 9.0 | 18.7 | 7.7* | 0.6 | 8.6*
O=c1c(-c2cccc3ccccc23)[n+]([O-])c2ccccc2n1O | -0.1 | -0.8 | -1.7 | 2.9 | 13.7 | 7.3* | 0.0 | 5.9*
COc1ccc(OC)c(C2CC(=O)N3CN(c4ccccc4F)CSC3=C2C#N)c1 (stereo not drawn) | -0.7 | 0.2 | -0.6 | 0.6 | -1.4 | 6.8* | -0.3 | 0.7
O=C(NC1=NCCS1)c1ccc(OCC2CCCO2)cc1 (stereo not drawn) | 0.2 | 3.0 | 1.2 | 7.4 | 14.6 | 3.9 | nt | nt
CN(C)S(=O)(=O)c1ccc(Cl)c(-c2nnc3n2CCCCC3)c1 | 0.4 | 1.2 | 0.6 | -0.5 | 0.4 | 7.8* | -0.1 | 3.2
O=C(COC(=O)c1ccc2c(c1)C(=O)N(Cc1ccncc1)C2=O)Nc1ccccc1[N+](=O)[O-] | 0.4 | 0.6 | -0.4 | 0.9 | 21.0 | 7.0* | -0.1 | 6.2*
Cc1ccc(-c2nc3cc(C)c(Br)c(C)n3c2CC2CCCCC2)cc1 | 1.7* | 1.5 | nt | 6.9 | nt | 7.7* | -0.2 | 3.7
SMILES | ssDAF-12 act | DAX1 inh-1 | DAX1 inh-2 | hgDAF12 agonist | AHR activator | hcDAF-12 act | LXR ag | hcDAF12 ag
O=C(O)/C=C/C(=O)NNC(=O)c1ccc(Cl)cc1Cl | -1.0 | -0.4 | -0.6 | -0.1 | 4.7 | 2.5 | nt | nt
CCOc1ccccc1CN1CCNC(=O)C1CC(=O)NCc1nccn1CC (stereo not drawn) | -1.1 | 1.4 | 0.2 | -1.7 | -1.3 | 0.3 | nt | nt
c1ccc2c(Cn3ccnc3)c[nH]c2c1 | 0.0 | -0.2 | 0.3 | 3.1 | 21.4 | 8.0* | -0.3 | 2.0
COc1ccc(OC)c(S(=O)(=O)NCCc2csc(-c3cccnc3)n2)c1 | -1.4 | 0.8 | -3.5 | -1.1 | 8.6 | 0.1 | nt | nt
COc1ccc(NS(=O)(=O)c2cn(C)nc2C)cc1 | -0.2 | 0.9 | 0.0 | 0.7 | -2.4 | 0.3 | nt | nt
CSc1nsc(NN)n1 | 0.1 | 1.3 | 2.2 | 10.6* | nt | 7.7* | -0.1 | 5.4
Cc1cc(C)cc(NC(=O)C2CCCN2S(=O)(=O)c2ccc3c(c2)n(C)c(=O)c(=O)n3C)c1 (stereo not drawn) | -0.7 | -0.5 | 1.4 | 0.6 | 1.7 | 0.5 | nt | nt
O=C1C(c2ccnc3ccccc23)=C(O)c2ccccc21 | 3.3* | 3.5 | 1.3 | 16.0* | 53.9* | 26.2* | 1.8 | 19.7*
Cc1ccsc1/C=N/N=C/c1sccc1C | 1.6* | 3.2 | 1.9 | 17.1* | 69.7* | 11.2* | 1.8 | 13.7*
COC(=O)Nc1nncs1 | -1.8 | -0.1 | 2.5 | -0.1 | -1.0 | -1.8 | nt | nt
Cc1cccc(C2c3[nH]c4ccccc4c3CCN2C(=O)Cc2nc(-c3ccccc3)n[nH]2)n1 (stereo not drawn) | -0.4 | -0.4 | 0.0 | -1.5 | 22.5 | 2.5 | nt | nt
O=c1c2ccccc2c(C=Nc2cccc(O)c2)c(O)n1-c1ccc2c(c1)OCO2 | -1.7 | -0.5 | -2.0 | -2.5 | -3.8 | -1.8 | nt | nt
Cc1nc(NC(=S)Nc2ccccc2)sc1C | 0.0 | 1.1 | 1.9 | 10.4 | 21.0 | 10.0* | 0.4 | 3.4
CCn1cc(/C=N/NC(=O)c2ccc3c(c2)OCO3)c(C)n1 | -0.3 | 1.4 | 0.8 | 3.1 | 31.7 | 1.2 | nt | nt
O=C1c2ccccc2[C@@H]2C[C@H](NC34CC5CC(CC(C5)C3)C4)[C@@H](O)CCN12 | -0.8 | 0.7 | -0.5 | 2.2 | nt | -0.1 | nt | nt
Oc1ccccc1-c1csc(-c2ccccc2)n1 | 5.1* | 2.3 | 4.9* | 20.0* | 69.1* | 13.7* | 1.8 | 14.6*
O=C(CSc1c[nH]c2ccccc12)NCC1CCCO1 (stereo not drawn) | 1.5* | -0.5 | 1.1 | 0.0 | 14.8 | 9.6* | -0.1 | 4.0
O=C(Nc1cccc(NC(=O)c2ccco2)n1)c1ccco1 | -1.1 | -0.7 | 0.2 | -0.6 | 14.3 | -1.4 | nt | nt

Bioassay records: PubChem, The Scripps Research Institute Molecular Screening Center
